This is an account of results in PubChem BioAssay AID1611 (NINDS Approved Drug Screening Program, 2009).

The nature of this experiment: HSE-luciferase reporter activators – cell-based (AID 1611). The settings on record: human cells, HSE-luciferase heat shock reporter; stronger effect = higher value. A general note: In a reporter assay the amount or activity of a reporter protein is the signal.
For `NS(=O)(=O)c1cc2c(cc1Cl)NCNS2(=O)=O`, the fold change turned out to be 0.97.
Consider `CC(=O)[C@@]1(O)CCC2C3C[C@H](C)C4=CC(=O)C=CC4(C)[C@@]3(F)[C@@H](O)C[C@@]21C` (stereo not given in full), for which the fold change was determined as 1.43.
On to `CC(C)(C)NC[C@@H](O)COc1nsnc1N1CCOCC1`, for which the fold change came out at 0.87.
On to `Nc1nc2c(ncn2COCCO)c(=O)[nH]1`, for which the fold change was found to be 1.01.
Regarding `O=C1C[C@@H](c2ccc(O)cc2)Oc2cc(O)cc(O)c21`, the fold change was 0.8.
Regarding `CC[C@@H](C(=O)C(C)[C@@H](O)[C@H](C)CCc1ccc(C)c(O)c1C(=O)O)C1OC(CC)(C2CC[C@](O)(CC)[C@H](C)O2)C[C@@H]1C` (stereo not given in full), the fold change turned out to be 1.12.
Consider `COC(=O)Nc1nc2ccc(Sc3ccccc3)cc2[nH]1`, for which the fold change came out at 0.92.
In the case of `CCOC(=O)C(Cc1ccc(O)cc1)NC(C)=O` (stereo not given), the fold change turned out to be 0.71.
On to `Nc1c(Br)cc(Br)cc1CNC1CCC(O)CC1` (stereo not given), for which the fold change was found to be 1.19.
Consider `O=c1cc[nH]c(=S)[nH]1`, for which the fold change came to 0.78.
Take `c1ccc(CN(CC2=NCCN2)c2ccccc2)cc1`: the fold change was found to be 1.78.
In the case of `CCCCCC(C)N` (stereo not given), the fold change was found to be 1.8.
As for `Cc1ccc(/C(=C\CN2CCCC2)c2ccccn2)cc1`, the figure is 0.61.
As for `NC(N)=O`, the figure is 1.06; as for `CC(C)CC1NC(=O)CNC1=O` (stereo not given), 0.55.
For the compound `O=c1ccn([C@@H]2O[C@H](COP(=O)(O)OP(=O)(O)OP(=O)(O)O)[C@@H](O)[C@H]2O)c(=O)[nH]1`, the fold change worked out at 1.15.
On to `CN(C)c1ccc(C(=C2C=CC(=[N+](C)C)C=C2)c2ccc(N(C)C)cc2)cc1`, for which the fold change is 1.22.
Turning to `CO[C@]12C[C@@H](COC(=O)c3cncc(Br)c3)CN(C)[C@@H]1Cc1cn(C)c3cccc2c13`, the fold change came out at 0.91.
For `CN1CCc2cccc3c2C1Cc1ccc(O)c(O)c1-3` (stereo not given), the fold change amounted to 0.71.
`OC[C@H]1O[C@@H](O[C@@H]2[C@@H](CO)O[C@](O)(CO)[C@H]2O)[C@H](O)[C@@H](O)[C@H]1O`: the fold change came out at 0.82.
For `C=Cc1c(C)c2cc3[nH]c(cc4nc(cc5nc(cc1[nH]2)C(C)=C5CCC(=O)O)C(CCC(=O)O)=C4C)c(C)c3C=C`, the fold change came to 1.09.
`N=c1nc(N2CCCCC2)cc(N)n1O`: the fold change was found to be 0.77.
For the compound `CCOC(N)=O`, the fold change worked out at 0.87.
As for `O=C(OCC(O)CO)c1ccccc1Nc1ccnc2cc(Cl)ccc12` (stereo not given), the figure is 0.5; as for `COc1ccc(NS(=O)(=O)c2ccc(N)cc2)nn1`, 1.39.
For `C=CCc1ccccc1OCC(O)CNC(C)C` (stereo not given), the fold change came to 1.15.
With `Nc1nccs1`, the fold change stood at 1.19.
For `CC1(C)S[C@@H]2[C@H](NC(=O)[C@@H](N)c3ccc(O)cc3)C(=O)N2[C@H]1C(=O)O`, the fold change was determined as 1.21.
Take `O=C1NS(=O)(=O)c2ccccc21`: the fold change was 0.91.
`O=C(O)CCCCC1SCC2NC(=O)NC21` (stereo not given): the fold change is 2.49.
Take `O=C(O)c1cn(C2CC2)c2cc(N3CCNCC3)c(F)cc2c1=O`: the fold change turned out to be 1.5.
Take `O=C(O)C1CCCNC1` (stereo not given): the fold change was determined as 0.81.
For the compound `NC(N)=N/N=C\c1c(Cl)cccc1Cl`, the fold change stood at 0.39.
For `CC(=O)O[C@H]1C[C@@]2(C)[C@@H](C[C@@H](O)C3[C@]2(C)CC[C@H]2[C@H](C)[C@H](O)CC[C@]32C)/C1=C(/CCC=C(C)C)C(=O)O` (stereo not given in full), the fold change came out at 1.
Take `Cc1onc(-c2ccccc2)c1C(=O)NC1C(=O)N2[C@@H]1SC(C)(C)[C@@H]2C(=O)O` (stereo not given in full): the fold change stood at 1.85.
Regarding `O=C(O)c1cc(=O)c2ccccc2[nH]1`, the fold change was 1.38.
Take `O=C1c2ccc(O)c(O)c2C(=O)c2c(O)ccc(O)c21`: the fold change worked out at 0.67.
On to `CCOc1ccc(Cc2nccc3cc(OCC)c(OCC)cc23)cc1OCC`, for which the fold change came to 1.35.
On to `Oc1cccc(O)c1`, for which the fold change was 1.06.
With `CN1CCN(CC(=O)N2c3ccccc3C(=O)Nc3cccnc32)CC1`, the fold change turned out to be 1.06.
